Experimental data taken from the supplement of paper PMC6555819.

Tested on: VDR:RXRa (NR concentration 270 nM, RXRa partner concentration 90 nM)
Assay: PBM binding z-score (relative to random genomic background probes); higher = stronger binding; sequences stand for … in GC…GCGATTGACAGCGTAGAATGAAGG
Description: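 Protein-binding microarray (Agilent 4x180K custom design, double-stranded 60-nt probes: 5' GC cap, 34-nt variable region, 24-nt constant primer region; full probe sequence given). Purified or IVT nuclear receptor:RXRα heterodimers (3:1 NR:RXRα, mostly 270:90 nM) or homodimers were incubated for 1 h in PBS with 2% milk and no ligand, then detected with Alexa488 antibodies. Fluorescence from o1-orientation probes (~5 replicates averaged) was converted to z-scores against 500 random hg19 background probes. Variable regions are seed direct-repeat (DR0–DR5) sites, all their single-nucleotide variants and half-site ablations.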

Row | Sequence | PBM binding z-score
1 | TCTTGTACATCAACAGGAGGTTAAGAAAGATCGA | 0.977
2 | CCTCGGAGGACAGAAGGTCGGAGCTGTCCGCTTT | -0.398
3 | CGAACTCGGTCATTGACAGGACAGTGAATAGTAA | 0.452
4 | CTCGAAAGGTCGGTTGAGGAGAGTATACGGATAA | 0.954
5 | CCTTACGGGTCAAGATTATAGCACGGGTGGTACG | 2.9
6 | AGAACGAGGTTAAGATCAGGGAAACAGAATACAT | 1.36
7 | CTCGAAAGGTCGTTTGAGGTGAGTATACGGATAA | 4.84
8 | GTACCAAGGTGAAAAGGTCGTTGATGAGTAGGCG | 2.59
9 | CCGAGCAGGTTATGGGGCATTCAGGCAACGGTGA | -0.144
10 | ATCTCCAGGTAACCAAGTTCAGTGAATGCCGAAC | 4.4
11 | AGTCATAGTTCAGGACGAGGTAACGTAAAGCACG | 0.92
12 | ATCTCTACGTAAAGTTCAGTGAAAGATCGATAGA | 1.67
13 | GGAATGAGGGCATTCGAGTTGATAGCATGGCGAT | 3.45
14 | AGAATGAGGTTACCAAAGAACAGGGAAACGCTTG | 1.17
15 | TCTCGGAGGACACGAAAGGTTAGAGCTCGACATC | 0.803
16 | TTTCGGAGGACACGAAGGTCAGAGCTTTCCAGAG | 2.47
17 | GCTGCTAGGTCAGCTGATGGTCAGCTAAAGCTCG | -0.126
18 | TAGCCGAGGTCAGATCGGGCCAGTATACGCTATA | 4.26
19 | CCGACTGGGGCATAAGGGTACCATAAGCCAGCCC | -0.316
20 | ATATCTAGGTTAAGGGTCATTCAGGTTGGTTCGC | 5.89

Row | Sequence | PBM binding z-score
21 | ATCTCTAGATAAAAGTTCAGTGAATCCCGAGGAT | 0.828
22 | AGTCCAAGTTCATCTAGGTAACGTAAGATATGCT | 4.48
23 | TCTGCTAGGTCAAAGATGGTCAGCTAATCTGCTA | 1.68
24 | TCTCGGAGGACACGAAGGTCCGAGCTTTCCAGAG | 0.0624
25 | TCTTGTAGATCAACAGGAGGTTAGGAAAGATCGA | 0.0401
26 | CCTTACGGGTCACTGATAGGTTATAGCATTTGGA | 3.6
27 | ACAATGAGGTTATACGTAGATCAGGGAAGAAAGT | 1.5
28 | CCTCCAAGGTCAAGGTCAGTGAAAGAGACTCGAA | 4.69
29 | ACTATTAGGTGAGACGAGGGCAACCGATAGGTTG | 1.77
30 | GGAACGTGGGCATTCGAGTTGATAGCATGGCGAT | -0.17
31 | TCTCCTAGGTCAACGATGGTCAGCTAATCTGCTA | 2.39
32 | CATTACGGGTCACGAGGTTATAGCACGACGAGCG | 5.57
33 | TCTGCTTGGTCAGTTGGTCAGCTAACGAGCTGCC | -0.451
34 | CCTATTAGTTGACTATAAGGGCAACCGAAGCTCG | 0.181
35 | ATCTCTAGGTAAAAGTTCAGTGATTCCCGAGGAT | 1.05
36 | GCATATAGGTAATACAACGTGAAAGTCCGATTGT | -0.316
37 | TAGCCTAGGTGAGATCGGGCCAGTATACGCTATA | -0.592
38 | CCGACTGGGGCAAGGTAACCATAACGCACAGCCA | -0.466
39 | TCCGCTAGGTCAACGATGGTCAGCTAATCTGCTA | 1.45
40 | TTACCAAGGTGAAAGGTCGTTGGTGCACGCCTTG | 3.5
